# From PubChem BioAssay
# EPAC1 antag: qHTS for Antagonist of cAMP-regulated guanine nucleotide exchange factor 3 (EPAC1): primary screen; AID 720709, 2013; EPAC1 GEF assay, Rap1b-BODIPY-GDP exchange fluorescence; Potency, µM (highest dose often 115 µM), for inactives: top-dose activity change, negative = inhibition, actives largely listed as inhibitors; hit rate 0.14% among 360,000; Rap guanine nucleotide exchange factor 3 (Homo sapiens), O95398;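 note: plate controls were vehicle for no effect and positive control for full effect; nearly all actives have a fitted effect of over 50% in size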
# EPAC1 agonist: qHTS for Agonist of cAMP-regulated guanine nucleotide exchange factor 3 (EPAC1): primary screen; Rap guanine nucleotide exchange factor 3 (Homo sapiens), O95398; EPAC1 agonist qHTS, biochemical assay; response scale: 100% = response to 6.5 mM cAMP; Potency, µM (doses to about 154 µM), without a hit: at the top dose activation, most hits filed as activators; hit rate 0.073% among 360,000; note: nearly all actives have a fitted effect of over 60% in size
#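 Fluorescent GDP-exchange assay: 100 nM EPAC1 with 250 nM Rap1B preloaded with BODIPY-GDP and 50 uM GDP; compounds tested as concentration series, 5 min at room temperature, then read every 5 min for 30 min (ex 480/em 540 nm); normalized to 6.5 mM cAMP.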
# ALOX12 inh: Primary qHTS assay for inhibitors of human arachidonate 12S-lipoxygenase (ALOX12): Round 2 | Polyunsaturated fatty acid lipoxygenase ALOX12 (Homo sapiens), P18054 | purified 12hLO, xylenol orange hydroperoxide absorbance | Potency, µM (doses to about 108 µM), for the others: at the highest dose activity change, negative = inhibition, usual class: inhibitors | hit rate 1.1% among 580,000; note: % is set by controls: 0 for no effect and ±100 for the full control effect
# Target sequence (P18054 whole entry, looked up): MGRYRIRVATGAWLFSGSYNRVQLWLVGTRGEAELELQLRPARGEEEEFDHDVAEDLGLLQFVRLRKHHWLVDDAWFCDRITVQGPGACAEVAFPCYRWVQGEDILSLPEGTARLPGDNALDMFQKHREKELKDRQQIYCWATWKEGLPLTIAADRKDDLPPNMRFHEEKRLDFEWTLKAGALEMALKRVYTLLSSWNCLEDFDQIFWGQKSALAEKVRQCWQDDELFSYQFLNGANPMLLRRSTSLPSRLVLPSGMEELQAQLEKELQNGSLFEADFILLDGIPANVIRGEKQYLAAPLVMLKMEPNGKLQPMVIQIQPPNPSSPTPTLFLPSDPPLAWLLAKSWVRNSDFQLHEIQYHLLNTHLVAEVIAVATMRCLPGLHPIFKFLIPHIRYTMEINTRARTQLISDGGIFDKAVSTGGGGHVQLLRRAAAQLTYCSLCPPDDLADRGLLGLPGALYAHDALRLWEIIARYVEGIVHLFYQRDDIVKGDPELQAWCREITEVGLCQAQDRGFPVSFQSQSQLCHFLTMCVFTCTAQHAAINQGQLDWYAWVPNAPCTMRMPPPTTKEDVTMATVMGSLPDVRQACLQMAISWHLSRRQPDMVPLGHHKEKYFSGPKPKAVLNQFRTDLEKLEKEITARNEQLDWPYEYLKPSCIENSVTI
#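 Purified human 12hLO at 150 nM in 25 mM Hepes, 0.01% Triton X-100, pH 7.0, preincubated 15 min at room temperature with compound. Reaction started with 40 uM arachidonic acid, 30 min at room temperature. Hydroperoxide measured by Fe-xylenol orange, 573/405 nm absorbance ratio.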
# USP1-UAF1 inh: Inhibitors of USP1/UAF1: Primary Screen. recombinant USP1/UAF1, Ub-Rhodamine cleavage fluorescence. Potency, µM (highest dose often 57.1 µM), for the others: at the highest dose activity change, negative = inhibition, most hits filed as inhibitors. hit rate 0.23% among 390,000. AID 743255, 2014; note: % is set by controls: 0 for no effect and ±100 for the full control effect; nearly all actives have a fitted effect of over 60% in size
#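 1 nM enzyme complex + cpd, 15 min RT; start with Ub-Rho 150nM final; kinetic fluorescence ex 480/em 540, 6 reads q60 s. Buffer 50mM HEPES pH 7.8, 0.5mM EDTA, 0.1 mg/ml BSA, 1mM TCEP, 0.01% Tween-20.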
# EPAC2 antagonist: qHTS for Antagonist of cAMP-regulated guanine nucleotide exchange factor 2 (EPAC2): primary screen; EPAC2 GEF exchange of Rap1B-BODIPY-GDP, fluorescence; hit rate 0.18% among 360,000; AID 720708, 2013; Rap guanine nucleotide exchange factor 4 (Homo sapiens), Q8WZA2; Potency, µM (top dose mostly 114 µM), inactives show top-dose activity, negative = inhibition, actives largely listed as inhibitors; note: % is set by controls: 0 for no effect and ±100 for the full control effect; nearly all actives have a fitted effect of over 45% in size
# EPAC2 agonist: qHTS for Agonist of cAMP-regulated guanine nucleotide exchange factor 4 (EPAC2): primary screen; EPAC2 activation, biochemical qHTS; response scale: 100% = 6.5 mM cAMP response; Potency, µM (highest dose often 154 µM), for inactives: top-dose activation, hits mostly activators; Rap guanine nucleotide exchange factor 4 (Homo sapiens), Q8WZA2; hit rate 0.079% among 360,000; note: nearly all actives have a fitted effect of over 50% in size
#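 Compounds were titrated in qHTS against a Rap1B-BODIPY-GDP (250 nM) complex with EPAC2 (100 nM) and GDP (50 uM). BODIPY-GDP release tracked at 480/540 nm over 30 min at room temperature, normalized to 6.5 mM cAMP.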
# * hit, by the source's call; ? = inconclusive; · = no result shown; ! = repeats disagree; [ ] = another dose, or the depositor's remark. The list is not random: actives were taken first. Their share in the collection is about 1.3%. Calls come from the whole dose curve; as a rule, active = well fitted curve in the direction sought with a large enough effect; inconclusive = small, poorly fitted or top-dose-only effect, or another doubt; inactive = no such curve, though single readings can be large; an effect the other way counts as inactive or inconclusive. Potency is the fitted concentration of half-maximal effect.
SMILES,EPAC1 antag,EPAC1 agonist,ALOX12 inh,USP1-UAF1 inh,EPAC2 antagonist,EPAC2 agonist
O=C(c1ccc(F)cc1)N1CCC(n2cc(-c3nc(-c4ccccc4)no3)nn2)CC1,·,·,21.4%,·,·,·
Clc1ccc(-n2cnnn2)cc1,-13.6%,-10.8%,-14.6%,2.9%,-11.5%,8.5%
COC(=O)CNC(=O)CSc1ccccn1,-0.8%,21.4%,?,-25.9%,?,-1.0%
O=C(CCS(=O)(=O)c1cc2c3c(c1)CCN3C(=O)CC2)Nc1ccc(F)c(Cl)c1,·,·,14.1µM*,·,·,·
CNC(=O)Nc1ccc(Cl)c(Cl)c1,·,·,6.1%[176 µM],·,·,·
N[C@@H](Cc1cc(I)c(Oc2ccc(O)cc2)c(I)c1)C(=O)O,·,·,4.8%,·,·,·
O=C(O)c1cc2ccc(Br)cc2[nH]1,·,·,17.8µM*,·,·,·
O=S(=O)(O)c1cc(Cl)cc(N=Nc2ccc(O)cc2O)c1O,-30.9%,1.4%,44.7µM*,-18.7%,?,12.1%
N#Cc1ccccc1-c1ccc(COC(=O)c2ccco2)cc1,·,·,-1.7%,·,·,·
CC1CCCN(c2nc3ccccc3nc2C(C#N)S(=O)(=O)c2ccccc2)C1 (centres undefined),37.0%,56.2µM*,?,204.9%,128.5%,-510.9%
CC1=C[C@@H](CO)[C@H](C(C)C)C[C@H]1Cc1nnc(-c2ccc(N(C)C)cc2)o1,·,·,16.1%[176 µM],·,·,·
COc1ccc(NC(=O)Cc2nnc(SCC(=O)NC34CC5CC(CC(C5)C3)C4)n2C)cc1,·,·,-4.4%,·,·,·
Nc1nc(-c2ccccc2)c(-c2ccccc2)n1N,13.8%,10.2%,211.8%,-25.6%,-10.0%,6.1%
Cc1ccc(CCN2CCCCC23Cc2ccccc2CN(C(=O)CCC(=O)O)C3)cc1 (centres undefined),·,·,31.6µM*,·,·,·
CC1CCCCC1NC(=S)NC(=O)c1cccs1 (centres undefined),-12.5%,19.2%,14.1µM*,-12.2%,?,7.6%
Cc1ccccc1CN1CCN(C(=O)c2cccc3ccccc23)CC1,2.0%,15.1%,2.82µM*,-16.4%,-17.6%,7.6%
O=C(NC(=S)Nc1ccc(Cl)c(C(=O)O)c1)c1cccc(COc2ccccc2)c1,-20.8%,2.3%,11.2µM*,?,-9.3%,-0.8%
CN1C(=O)COc2ccc(NC(=O)C(=O)NC3CCCCCC3)cc21,·,·,-2.0%,·,·,·
Cc1c(NC(=S)NC(=O)c2cccc3ccccc23)cccc1C(=O)O,2.1%,-9.7%,?,-14.5%,10.1%,-2.0%
Cc1ccc(/C=N/Nc2ccc(S(=O)(=O)Nc3ccccc3C(=O)O)cc2[N+](=O)[O-])o1,·,·,14.1µM*,·,·,·
CSc1cccc(N/C(=N/S(=O)(=O)c2ccccc2)NN)c1,-4.8%,3.7%,-7.5%,?,2.4%,7.1%
Cc1cccc(CN2CCN(C3CN(Cc4cn(Cc5cccc(C(F)(F)F)c5)nn4)S(=O)(=O)C3)CC2)c1 (centres undefined),-6.7%,-0.6%,12.6µM*,·,-2.0%,8.2%
COc1ccc(C(C)=NNc2ccc([N+](=O)[O-])cc2S(=O)(=O)Nc2ccccc2C(=O)O)c(OC)c1,-27.9%,7.5%,?,-17.0%,?,-1.3%
Cc1ccc(NS(=O)(=O)c2ccc(NC(=O)CSc3ccc(Cl)cc3)cc2)c(C)c1,-11.0%,1.6%,31.6µM*,-18.0%,3.6%,-9.0%
O=C(Nc1ccccc1)c1ccc2c(c1)CCC2,·,·,-29.0%,·,·,·
SMILES,EPAC1 antag,EPAC1 agonist,ALOX12 inh,USP1-UAF1 inh,EPAC2 antagonist,EPAC2 agonist
O=C(CSc1nnc(-c2ccco2)c(-c2ccco2)n1)c1ccccc1,?,17.6%,28.2µM*,-10.8%,-1.9%,12.1%
CCN(Cc1ccccc1)c1ccc(/C=N/NC(=S)NC(C)C)cc1,-10.1%,9.9%,44.7µM*,-16.8%,-0.7%,2.3%
CS(=O)(=O)N1CCN(c2ccccc2NC(=S)NC(=O)c2cccs2)CC1,4.8%,4.2%,35.5µM*,-11.3%,9.5%,15.8%
COc1ccc(CCn2c(=N)c(S(=O)(=O)c3ccc(C)cc3)cc3c(=O)n4ccccc4nc32)cc1,104.9%,-17.4%,-1.8%,-17.3%,89.1µM*,-7.5%
CCSc1ccccc1C(=O)NC(C)C,·,·,-4.6%,·,·,·
O=C(OCC(=O)N1CCN(C(=O)c2ccco2)CC1)c1cc(-c2ccco2)nc2ccccc12,?,8.2%,4.47µM*,?,-4.9%,2.9%
Cc1ccc(-n2nc3ccc(NC(=S)NC(=O)/C=C/c4ccco4)cc3n2)cc1,-2.2%,-9.1%,?,-18.8%,14.8%,-0.3%
COc1ccc(C(=O)Nc2ccnn2Cc2ccco2)cc1S(=O)(=O)N1CCCC1,·,·,18.6%,·,·,·
COc1cc(OC)c(C(=O)Nc2ccc3nc(N4CCCC4)sc3c2)cc1OC,·,·,-0.1%,·,·,·
Cc1c(C(=O)N2CCc3ccccc3C2)nnn1-c1ccc(Br)cc1,·,·,-29.4%,·,·,·
CC(=O)C1=C(C)N(Cc2ccc(Br)cc2)C(=S)NC1c1cccc(F)c1 (centres undefined),·,·,44.7µM*,·,·,·
CCC1(c2ccccc2)NC(=O)N(CC(=O)Nc2ccc(OC)nc2)C1=O (centres undefined),112.7%,100µM*,-64.4%,?,43.6%,?
CCOCCCNC(=O)c1cc2c(=O)[nH]c(-c3ccccc3)cn2n1,·,·,15.6%,·,·,·
O=C(COC(=O)c1c2c(nc3ccccc13)/C(=C/c1ccco1)CC2)NC1CCCC1,?,-4.0%,25.1µM*,-6.4%,0.1%,0.0%
CCOc1nc2ccccc2nc1C(=O)Nc1cc(OC)c(OC)c(OC)c1,·,·,-1.0%,·,·,·
CCc1cccc(CC)c1NC(=O)CN1C(=O)C(=O)c2ccccc21,·,·,-8.5%,-4.2%,·,·
CC(/C=N/n1c(-c2ccc(C)cc2)n[nH]c1=S)=C\c1ccco1,-5.3%,-5.1%,?,-21.1%,8.3%,0.8%
CN1CCN(C(=O)Cn2nc(-c3ccc(Cl)cc3)c3ccccc3c2=O)CC1,·,·,2.9%,·,·,·
CC(=O)c1c[nH]c(C(=O)NC(c2cccc(F)c2)c2nccn2C)c1 (centres undefined),·,·,22.4µM*,·,·,·
CC(=C/c1ccccc1)/C=N/n1c(-c2ccncc2)n[nH]c1=S,-7.0%,-5.2%,12.6µM*,-20.1%,17.8%,5.6%
